Measured values: PMC5540273 (PLoS ONE, 2017)
Read-outs that look alike come from different tables or passages of the source.

Assays:
FGFR4 = settings: concentration: 1 μM, replicates: in singlicate; n = 1
FGR = settings: concentration: 1 μM, replicates: in singlicate; n = 1
FLT1 = settings: concentration: 1 μM, replicates: in singlicate; n = 1
FLT3-autoinhibited = settings: concentration: 1 μM, replicates: in singlicate; n = 1
FLT3 = settings: concentration: 1 μM, replicates: in singlicate; n = 1
FLT4 = settings: concentration: 1 μM, replicates: in singlicate; n = 1
FRK = settings: concentration: 1 μM, replicates: in singlicate; n = 1
FYN = settings: concentration: 1 μM, replicates: in singlicate; n = 1
GAK = settings: concentration: 1 μM, replicates: in singlicate; n = 1
GCN2(Kin.Dom.2,S808G) = tested on: T1, GCN2(Kin.Dom.2,S808G); settings: concentration: 1 μM, replicates: in singlicate; n = 1
T1 construct: gene EIF2AK4

GRK1 = settings: concentration: 1 μM, replicates: in singlicate; n = 1
GRK2 = tested on: T2, GRK2; settings: concentration: 1 μM, replicates: in singlicate; n = 1
T2 construct: gene ADRBK1

GRK3 = tested on: T3, GRK3; settings: concentration: 1 μM, replicates: in singlicate; n = 1
T3 construct: gene ADRBK2

GRK4 = settings: concentration: 1 μM, replicates: in singlicate; n = 1
GRK7 = settings: concentration: 1 μM, replicates: in singlicate; n = 1
GSK3A = settings: concentration: 1 μM, replicates: in singlicate; n = 1
GSK3B = settings: n = 1
HASPIN = tested on: T4, HASPIN; settings: concentration: 1 μM, replicates: in singlicate; n = 1
T4 construct: gene GSG2

HCK = settings: concentration: 1 μM, replicates: in singlicate; n = 1
HIPK1 = settings: concentration: 1 μM, replicates: in singlicate; n = 1
[1] = concentration: 1 μM, replicates: in singlicate
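Also: KINOMEscan kinase panel screen.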

Structure (SMILES): CC(C)(C)c1ccc(-n2cnc3c(N)ncnc32)cc1 [SKF-97263]
- %Inh (FGFR4): 10%
- %Inh (FGR): 30%
- %Inh (FLT1): 7%
- %Inh (FLT3-autoinhibited): 17%
- %Inh (FLT3): 6%
- %Inh (FLT4): 15%
- %Inh (FRK): 0%
- %Inh (FYN): 2%
- %Inh (GAK): 9%
- %Inh (GCN2(Kin.Dom.2,S808G)): 11%
- %Inh (GRK1): 3%
- %Inh (GRK2): 0%
- %Inh (GRK3): 0%
- %Inh (GRK4): 24%
- %Inh (GRK7): 0%
- %Inh (GSK3A): 31%
- %Inh (GSK3B; [1]): 4%
- %Inh (HASPIN): 64%
- %Inh (HCK): 13%
- %Inh (HIPK1): 19%

Structure (SMILES): Clc1ccc(-c2cc(-c3c[nH]nc3-c3ccccn3)ccn2)cc1 [GW681251]
- %Inh (FGFR4): 13%
- %Inh (FGR): 11%
- %Inh (FLT1): 20%
- %Inh (FLT3-autoinhibited): 0%
- %Inh (FLT3): 0%
- %Inh (FLT4): 0%
- %Inh (FRK): 0%
- %Inh (FYN): 10%
- %Inh (GAK): 74%
- %Inh (GCN2(Kin.Dom.2,S808G)): 7%
- %Inh (GRK1): 43%
- %Inh (GRK2): 0%
- %Inh (GRK3): 11%
- %Inh (GRK4): 0%
- %Inh (GRK7): 0%
- %Inh (GSK3A): 7%
- %Inh (GSK3B; [1]): 32%
- %Inh (HASPIN): 0%
- %Inh (HCK): 0%
- %Inh (HIPK1): 7%

Structure (SMILES): Cn1cc(-c2ccc3c(c2)CCN3C(=O)Cc2cccc(C(F)(F)F)c2)c2c(N)ncnc21 [GSK2606414]
- %Inh (FGFR4): 0%
- %Inh (FGR): 0%
- %Inh (FLT1): 31%
- %Inh (FLT3-autoinhibited): 3%
- %Inh (FLT3): 28%
- %Inh (FLT4): 22%
- %Inh (FRK): 0%
- %Inh (FYN): 13%
- %Inh (GAK): 3%
- %Inh (GCN2(Kin.Dom.2,S808G)): 5%
- %Inh (GRK1): 5%
- %Inh (GRK2): 4%
- %Inh (GRK3): 0%
- %Inh (GRK4): 100%
- %Inh (GRK7): 0%
- %Inh (GSK3A): 0%
- %Inh (GSK3B; [1]): 0%
- %Inh (HASPIN): 0%
- %Inh (HCK): 0%
- %Inh (HIPK1): 0%

Structure (SMILES): Nc1nc(-c2ccccn2)c(-c2ccnc3ccccc23)s1 [GW548057]
- %Inh (FGFR4): 0%
- %Inh (FGR): 9%
- %Inh (FLT1): 34%
- %Inh (FLT3-autoinhibited): 0%
- %Inh (FLT3): 0%
- %Inh (FLT4): 0%
- %Inh (FRK): 0%
- %Inh (FYN): 11%
- %Inh (GAK): 47%
- %Inh (GCN2(Kin.Dom.2,S808G)): 0%
- %Inh (GRK1): 1%
- %Inh (GRK2): 0%
- %Inh (GRK3): 58%
- %Inh (GRK4): 0%
- %Inh (GRK7): 0%
- %Inh (GSK3A): 8%
- %Inh (GSK3B; [1]): 5%
- %Inh (HASPIN): 26%
- %Inh (HCK): 4%
- %Inh (HIPK1): 17%

Structure (SMILES): Cc1ccc(O)cc1Nc1cc(C(F)(F)F)nc2ccc(-c3ccncc3)cc12 [GW630823]
- %Inh (FGFR4): 5%
- %Inh (FGR): 22%
- %Inh (FLT1): 14%
- %Inh (FLT3-autoinhibited): 0%
- %Inh (FLT3): 27%
- %Inh (FLT4): 13%
- %Inh (FRK): 14%
- %Inh (FYN): 7%
- %Inh (GAK): 4%
- %Inh (GCN2(Kin.Dom.2,S808G)): 0%
- %Inh (GRK1): 0%
- %Inh (GRK2): 0%
- %Inh (GRK3): 0%
- %Inh (GRK4): 0%
- %Inh (GRK7): 0%
- %Inh (GSK3A): 5%
- %Inh (GSK3B; [1]): 0%
- %Inh (HASPIN): 0%
- %Inh (HCK): 18%
- %Inh (HIPK1): 8%

Structure (SMILES): FC(F)(F)c1ccc(-c2cc(-c3c[nH]nc3-c3ccccn3)ccn2)cc1 [GW599550]
- %Inh (FGFR4): 0%
- %Inh (FGR): 14%
- %Inh (FLT1): 20%
- %Inh (FLT3-autoinhibited): 0%
- %Inh (FLT3): 0%
- %Inh (FLT4): 17%
- %Inh (FRK): 0%
- %Inh (FYN): 38%
- %Inh (GAK): 46%
- %Inh (GCN2(Kin.Dom.2,S808G)): 0%
- %Inh (GRK1): 0%
- %Inh (GRK2): 0%
- %Inh (GRK3): 33%
- %Inh (GRK4): 14%
- %Inh (GRK7): 4%
- %Inh (GSK3A): 19%
- %Inh (GSK3B; [1]): 0%
- %Inh (HASPIN): 14%
- %Inh (HCK): 0%
- %Inh (HIPK1): 0%

Structure (SMILES): Cl.c1ccc(Cn2ccc3cc(Nc4ncnc5ccccc45)ccc32)cc1 [GW275568]
- %Inh (FGFR4): 8%
- %Inh (FGR): 21%
- %Inh (FLT1): 24%
- %Inh (FLT3-autoinhibited): 11%
- %Inh (FLT3): 0%
- %Inh (FLT4): 8%
- %Inh (FRK): 0%
- %Inh (FYN): 25%
- %Inh (GAK): 25%
- %Inh (GCN2(Kin.Dom.2,S808G)): 0%
- %Inh (GRK1): 9%
- %Inh (GRK2): 0%
- %Inh (GRK3): 0%
- %Inh (GRK4): 0%
- %Inh (GRK7): 0%
- %Inh (GSK3A): 11%
- %Inh (GSK3B; [1]): 7%
- %Inh (HASPIN): 1%
- %Inh (HCK): 0%
- %Inh (HIPK1): 3%

Structure (SMILES): COc1cc2ncnc(Nc3ccc(OCc4ccccc4Br)c(Cl)c3)c2cc1OC.Cl [GI261590]
- %Inh (FGFR4): 9%
- %Inh (FGR): 43%
- %Inh (FLT1): 23%
- %Inh (FLT3-autoinhibited): 0%
- %Inh (FLT3): 0%
- %Inh (FLT4): 0%
- %Inh (FRK): 6%
- %Inh (FYN): 0%
- %Inh (GAK): 0%
- %Inh (GCN2(Kin.Dom.2,S808G)): 24%
- %Inh (GRK1): 0%
- %Inh (GRK2): 0%
- %Inh (GRK3): 41%
- %Inh (GRK4): 0%
- %Inh (GRK7): 0%
- %Inh (GSK3A): 0%
- %Inh (GSK3B; [1]): 10%
- %Inh (HASPIN): 34%
- %Inh (HCK): 25%
- %Inh (HIPK1): 0%

Structure (SMILES): O=C(Nc1n[nH]c2nc(-c3ccco3)c(Br)cc12)c1ccc(CN2CCCC2)cc1.O=C(O)[C@H](O)[C@@H](O)C(=O)O [SB-742352]
- %Inh (FGFR4): 0%
- %Inh (FGR): 3%
- %Inh (FLT1): 34%
- %Inh (FLT3-autoinhibited): 51%
- %Inh (FLT3): 95%
- %Inh (FLT4): 1%
- %Inh (FRK): 0%
- %Inh (FYN): 0%
- %Inh (GAK): 0%
- %Inh (GCN2(Kin.Dom.2,S808G)): 0%
- %Inh (GRK1): 6%
- %Inh (GRK2): 0%
- %Inh (GRK3): 0%
- %Inh (GRK4): 20%
- %Inh (GRK7): 0%
- %Inh (GSK3A): 76%
- %Inh (GSK3B; [1]): 15%
- %Inh (HASPIN): 15%
- %Inh (HCK): 26%
- %Inh (HIPK1): 0%

Structure (SMILES): Nc1n[nH]c2nnc(-c3ccccc3)cc12 [SB-517389]
- %Inh (FGFR4): 14%
- %Inh (FGR): 29%
- %Inh (FLT1): 12%
- %Inh (FLT3-autoinhibited): 1%
- %Inh (FLT3): 0%
- %Inh (FLT4): 0%
- %Inh (FRK): 6%
- %Inh (FYN): 28%
- %Inh (GAK): 10%
- %Inh (GCN2(Kin.Dom.2,S808G)): 10%
- %Inh (GRK1): 0%
- %Inh (GRK2): 0%
- %Inh (GRK3): 0%
- %Inh (GRK4): 0%
- %Inh (GRK7): 0%
- %Inh (GSK3A): 71%
- %Inh (GSK3B; 1 µM): 19%
- %Inh (HASPIN): 0%
- %Inh (HCK): 0%
- %Inh (HIPK1): 56%
